# Bioassay records (PubChem BioAssay)
# DRV1 agonist: GPR32 (DRV1) agonism, beta-arrestin recruitment; CHO-K1 GPR32 beta-arrestin PathHunter luminescence, 90 min; zero percent set by DMSO-only wells; 48,000 compounds, 2.5% hits; activation, % at 76.9 µM; AID 1346428; O75388;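 active = activation of at least 60% and not above a set upper limit, about 1 call in 100 departs from these limits; inconclusive = activation of 40% to 60%, or above that upper limit; inactive = activation under 40%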; also: 0% is about no effect
#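 Using DMSO wells as EC0, agonist-induced signal was taken as chemiluminescence from beta-Gal reconstituted upon beta-arrestin recruitment to GPR32 in CHO-K1 cells after 90 min compound treatment.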
# NTMT1 inh: inhibitors of human N-terminal methyltransferase NTMT1 | Q9BV86 | NTMT1 MTase-Glo SAH luminescence, purified enzyme | Potency, µM (titrated, usually from 114 µM), for inactives: at the top dose activity change, negative = inhibition, usual class: inhibitors | 59,000 compounds, 2.5% hits | AID 1645870;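 also: potency is read from the fitted curve at half-maximal effect; plate controls were DMSO vehicle for no effect and no enzyme for full effect; nearly all actives have a fitted effect of over 65% in size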
# OvCa metastasis: inhibitors of ovarian cancer cell adhesion and invasion in omental model; SKOV3ip1-GFP adhesion/invasion on 3D omental model, fluorescence; Potency, µM (series often up to 45.8 µM), for the others: at the highest dose activity change, negative = inhibition, hits mostly inhibitors; 46,000 compounds, 0.1% hits; AID 1963576;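 also: potency is read from the fitted curve at half-maximal effect; plate controls were DMSO wells for no effect and tomatine positive control wells for full effect; nearly all actives have a fitted effect of over 65% in size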
#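 Adhesion/invasion was scored as fixed GFP-labeled SKOV3ip1 cell counts (488/509 nm), normalized to DMSO and tomatine controls. Cancer cells in serum-free medium, with four compound doses (0.36-46 umol/L), sat 2 hr at RT then 16 hr at 37 C on a 48 hr fibroblast/mesothelial/ECM culture.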
# FH mod: Identification of activators of human fumarate hydratase by quantitative high-throughput screening. 54,000 compounds, 0.22% hits. Fumarate hydratase, mitochondrial (Homo sapiens), P07954. FH coupled MDH/diaphorase resazurin fluorescence, 15 min. Potency, µM (titrated, usually from 79.9 µM), without a hit: at the highest dose activity change, negative = inhibition, usual class: inhibitors; also: potency is read from the fitted curve at half-maximal effect; % is scaled to controls: 0 for no effect and ±100 for the full control effect; the screen sought activators but most active calls are inhibition curves; nearly all actives have a fitted effect of over 45% in size
# Target sequence (P07954 whole entry, looked up): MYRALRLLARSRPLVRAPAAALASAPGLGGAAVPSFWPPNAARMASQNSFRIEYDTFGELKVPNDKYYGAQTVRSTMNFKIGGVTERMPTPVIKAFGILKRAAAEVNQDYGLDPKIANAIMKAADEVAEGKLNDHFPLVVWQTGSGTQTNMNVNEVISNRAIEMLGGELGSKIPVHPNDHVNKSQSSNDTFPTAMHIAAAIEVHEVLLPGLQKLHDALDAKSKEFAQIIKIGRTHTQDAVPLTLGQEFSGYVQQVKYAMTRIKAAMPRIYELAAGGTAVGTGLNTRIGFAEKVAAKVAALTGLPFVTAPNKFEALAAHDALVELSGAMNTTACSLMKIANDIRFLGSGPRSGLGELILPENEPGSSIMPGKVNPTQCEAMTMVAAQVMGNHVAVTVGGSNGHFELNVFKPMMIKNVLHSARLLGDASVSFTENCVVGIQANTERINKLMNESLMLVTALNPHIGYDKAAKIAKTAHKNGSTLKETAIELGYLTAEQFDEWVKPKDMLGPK
# * hit, by the source's call; i = inactive; ? = inconclusive; nt = no result given; ! = a repeat was not active; [ ] = another dose, or the depositor's remark. Shown are actives, neighbours in structure and some others; about 3.9% of the full set was active somewhere. Unless noted, calls follow the shape of the dose curve; as a rule, active = well fitted curve in the direction sought with a large enough effect; inconclusive = small, poorly fitted or top-dose-only effect, or another doubt; inactive = no such curve, though single readings can be large; an effect the other way counts as inactive or inconclusive.
SMILES,DRV1 agonist,NTMT1 inh,OvCa metastasis,FH mod
C[C@@H](O[C@H]1OCCN(Cc2nn(P(=O)(O)O)c(=O)[nH]2)[C@H]1c1ccc(F)cc1)c1cc(C(F)(F)F)cc(C(F)(F)F)c1,nt,4%[29.8 µM],nt,-5%[53.3 µM]
Cc1cc(N2CCN(C)CC2)nc2ccc(NC(=O)Nc3ccccc3Br)cc12,103*,-2%,-10%,-16%
COC(=O)c1c(NC(=O)CCCOc2cccc(C)c2)sc2c1CCC2,-3,-10%,-2%,-23%
CCOc1ccc(/C=C/C(=O)Nc2sc3c(c2C(=O)OC)CCCC3)cc1,-2,4%,-12%,3%
Oc1ccc(/C=C/c2cc(O)cc(O)c2)cc1,-1,45µM*!,nt,?
CCOc1ccccc1NC(=O)c1nc(S(=O)(=O)Cc2cccc(C)c2)ncc1Cl,?,-3%,i,-3%
O=C(NCc1ccc(Cl)cc1Cl)c1cccc(N2CCCS2(=O)=O)c1,62*,?,-16%,0%
CC(=O)O[C@H]1CC[C@@]2(CI)C(=CC[C@@H]3[C@@H]2CC[C@]2(C)[C@@H]([C@H](C)CCCC(C)C)CC[C@@H]32)C1,nt,-3%[12.6 µM],nt,10%[13.5 µM]
CC(C)(c1ccc(O)cc1)c1ccc(O)cc1,64*,-4%,nt,-8%
COc1ccc(Br)cc1CC1C(=O)Nc2ccccc21 (configuration not stated),22,25µM*,-20%,-18%
COc1cc(C2N=C(N)Nc3nc4ccccc4n32)ccc1OCCC(C)C (configuration not stated),34,-6%,i,2%
COc1cccc(NC(=O)Cn2c(=O)n(CCc3ccc(OC)c(OC)c3)c(=O)c3ccccc32)c1,-9,-8%,18%,-17%
Cc1ccc(-n2ccnc(NCCc3ccc(S(N)(=O)=O)cc3)c2=O)c(C)c1,81*,1%,i,3%
Cc1ccc(-c2ncn(-c3ccc(Nc4nccc(-c5cccc(N6CCOCC6)c5)n4)cc3)n2)cn1,nt,-8%,-16%,9%[53.3 µM]
Cc1cc(N2CCC(C)CC2)nc2ccc(NC(=O)/C=C/c3cccc(Cl)c3)cc12,8,-1%,i,-10%
Cc1ccc(NC(=O)C2CCN(S(=O)(=O)c3cccc4nonc34)CC2)c(Cl)c1,16,-3%,1%,0%
CN1CCN(C(=O)[C@H]2[C@@H](C(=O)O)[C@H]3CC[C@@H]2O3)CC1,nt,10%[29.8 µM],nt,nt
COc1ccc(OC)c(CCNC(=O)C(C)n2nc(C)c3c(C)n(-c4ccc(C)cc4)nc3c2=O)c1 (configuration not stated),9,89µM*,i,-12%
C=C1[C@@H](OC(C)=O)CC[C@@]2(C)[C@@H](OC(C)=O)[C@H](OC(C)=O)C3=C(C)C[C@H](OC(=O)C(C)CC)[C@@H]([C@@H](OC(C)=O)[C@H]12)C3(C)C (some centres not stated),nt,12%[12.6 µM],nt,-1%[20.6 µM]
CCOC(=O)c1oc2c(c1C)-c1nn(Cc3ccc(Cl)cc3)cc1CC2,-41,-14%,i,32µM*[activator]
CC(C)c1cccc(C(C)C)c1N1C(=O)c2ccc(O)cc2C1=O,nt,nt,nt,-14%[53.3 µM]
O=S(=O)(c1ccccc1)n1nc(-c2ccc(Cl)cc2)nc1NCc1ccc(F)cc1,72*,-18%,i,?
NS(=O)(=O)c1ccc(NC(=O)CN2C(=O)COc3ccc(Cl)cc32)cc1,93*,?,19%,-13%
Cc1c[nH]c(/C=C2\C(=O)Nc3ccccc32)c1CCC(=O)O,nt,?,nt,-19%
Cc1nc(-c2ccc(S(=O)(=O)NCc3ccc(F)cc3)cc2)co1,?,19%,-11%,4%
SMILES,DRV1 agonist,NTMT1 inh,OvCa metastasis,FH mod
COc1ccc(NC(=O)CC2Nc3cccc4cccc(c34)NC2=O)cc1 (configuration not stated),29,79µM*,i,-16%
O=C1NC(=O)/C(=C/c2ccc(-c3ccc(F)cc3O)o2)S1,62*,35µM*,nt,?
CCc1ccc(C2=C(C)C(N3CCC(C(=O)NCc4ccccc4)CC3)=NS2(=O)=O)cc1,65*,17%,-7%,1%
O[C@@H](COc1cccc2ncccc12)CN1CCN(C2c3ccccc3[C@@H]3[C@H](c4ccccc42)C3(F)F)CC1 (some centres not stated),8,79µM*!,-20%,-13%
Cc1cc(-n2c(C)nc3ccccc3c2=O)ccc1NC(=O)c1ccccc1[N+](=O)[O-],94*,-1%,-9%,2%
CCCC(=O)O[C@@H]1[C@@H]2[C@@H](OC(C)=O)[C@]3(C)C(=O)[C@H]4[C@@H](OC(C)=O)C(C)(C)C[C@H]4[C@]3(C)C(=O)[C@@]2(OC(C)=O)C[C@@H]1C,nt,-3%[29.8 µM],nt,-1%[53.3 µM]
Oc1ccc(C=Cc2cc(O)cc(O)c2)cc1,nt,?,2%,-24%[53.3 µM]
O=C(Nc1ccc(F)cc1F)N1CCN(c2ccc(Cl)c(Cl)c2)CC1,28,1%,-29%,-25%
CN(C)c1cc(NC(=O)CNC(C)(C)C)c(O)c2c1C[C@@H]1C[C@H]3[C@H](N(C)C)C(=O)C(C(N)=O)=C(O)[C@@]3(O)C(=O)C1=C2O,0,40µM*,0%,-9%[53.3 µM]
COc1ccc(NC(=O)CCCN2C(=O)C(c3ccccc3)Oc3cccnc32)cc1OC (configuration not stated),76*,2%,-12%,-6%
Cc1ccc(NC(=O)CN2C(=O)COc3ccc(S(=O)(=O)N4CCCCC4)cc32)cc1Cl,-30,4%,-4%,-9%
COc1ccc(NC(=O)CN(C)S(=O)(=O)c2ccc3[nH]c4c(c3c2)CCCC4)cc1Cl,91*,2%,-14%,-28%
COc1ccc(C(=O)NCC(c2cccs2)S(=O)(=O)c2ccc(F)c(C)c2)cc1 (configuration not stated),66*,5%,-8%,-9%
CCCN1CCC[C@@H](c2cccc(S(C)(=O)=O)c2)C1,nt,0%[57.5 µM],nt,9%
CNC(=O)c1cc(Oc2ccc(NC(=O)Nc3ccc(Cl)c(C(F)(F)F)c3)cc2)ccn1,92*,11%[57.5 µM],4%,-19%
COc1ccc(NC(=O)c2sc3nc4c(cc3c2N)CCCCCC4)cc1Cl,27,-12%,-22%,10%
Cc1ccc(CNC(=O)c2oc3c(c2C)-c2nn(Cc4ccc(Cl)cc4)cc2CC3)cc1,-20,0%,i,-27%
CC1(C)CC2C3=CCC4C5(C)CCC(OC6OC(CO)C(O)C(OC7OC(CO)C(O)C(OC8OC(CO)C(O)C(OC9OC(COC%10OC(CO)C(O)C(O)C%10O)C(O)C(O)C9O)C8O)C7O)C6O)C(C)(C)C5CCC4(C)C3(C)CCC2(C(=O)O)CC1O (configuration not stated),nt,-1%[6.45 µM],nt,0%[13.5 µM]
O=C1NC(=O)/C(=C\c2ccc(-c3ccc(F)cc3O)o2)S1,nt,28µM*,nt,?
Cc1ccc(S(=O)(=O)Nc2cc(C)ccc2C(=O)Nc2nc(-c3ccccc3)cs2)cc1,nt,-7%,nt,nt
C[n+]1cc(NC(=O)c2cccc(C(=O)Nc3cc4ccccc4[n+](C)c3)n2)cc2ccccc21,nt,50µM*,nt,?
